According to the supplement of paper PMC7411054:

The compounds below were run on HepG2-TUBA1B-RELA (assay: lowest phenotypically active concentration; higher = less potent). Details: treatment time: 24 h.
Procedure, shortened: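 Each of fifteen gene-edited A549, HepG2 and WPMY1 reporter lines, marked with BFP for segmentation and GFP and RFP/FusionRed, was treated in four wells at 0.3, 1, 3 or 9 µM for 24 h prior to live imaging. Normalisation of per-well live-cell features used solvent control wells. Deviation needed ≥3 of 4 wells beyond the 95th percentile of control Euclidean distances, and reproducibility needed a median replicate Pearson correlation above the 95th percentile of non-replicates. Both were required for phenotypic activity.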

Structure (SMILES) | lowest phenotypically active concentration [µM]
O=c1[nH]cc(F)c(=O)[nH]1 [5-Fluorouracil] | 3
CC[C@H](C)[C@H](NC(=O)OCc1ccccc1)C(=O)N[C@@H](CCC(=O)OC(C)(C)C)C(=O)N[C@@H](C)C(=O)N[C@H](C=O)CC(C)C | ≤ 0.3
CCN1CCN(C(c2cccnc2)c2cc(Cl)c3cccnc3c2O)CC1 (centres undefined) | 9
CCOc1cc(N2CCC(O)CC2)ccc1Nc1ncc2c(n1)N(C)c1ccccc1C(=O)N2C | 3
Cc1c2oc3c(C)ccc(C(=O)NC4C(=O)NC(C(C)C)C(=O)N5CCCC5C(=O)N(C)CC(=O)N(C)C(C(C)C)C(=O)OC4C)c3nc-2c(C(=O)NC2C(=O)NC(C(C)C)C(=O)N3CCCC3C(=O)N(C)CC(=O)N(C)C(C(C)C)C(=O)OC2C)c(N)c1=O (centres undefined) [Actinomycin D] | ≤ 0.3
N#Cc1c(NC(=O)c2cccc3ccccc23)sc2c1CCCC2 | ≤ 0.3
COc1ccc2c(Oc3ccc(NC(=O)c4c(C)n(CC(C)(C)O)n(-c5ccccc5)c4=O)nc3)ccnc2c1 | 9
CN1C/C(=C/c2ccc(B(O)O)cc2)C(=O)/C(=C/c2ccc(B(O)O)cc2)C1 | 3
Nc1ccn([C@@H]2O[C@H](CO)[C@@H](O)C2(F)F)c(=O)n1 [gemcitabine] | ≤ 0.3
Cc1nc(NC(=O)N2CCC[C@H]2C(N)=O)sc1-c1ccnc(C(C)(C)C(F)(F)F)c1 [alpelisib] | 1
CCN(CC)CCCC(C)Nc1ccnc2cc(Cl)ccc12 (centres undefined) [chloroquine] | 1
O=c1cc(-c2cccc3c2Sc2ccccc2S3)oc(N2CCOCC2)c1 | 9
CC(C)CCN1c2nc(Nc3cc(F)c(O)c(F)c3)ncc2N(C)C(=O)C1C (centres undefined) | 3
Nc1cc(C(F)(F)F)c(-c2cc(N3CCOCC3)nc(N3CCOCC3)n2)cn1 [buparlisib] | 3
COc1cc([C@@H]2c3cc4c(cc3[C@@H](O[C@@H]3O[C@@H]5CO[C@@H](C)O[C@H]5[C@H](O)[C@H]3O)[C@H]3COC(=O)[C@H]23)OCO4)cc(OC)c1O [etoposide] | 1
CCN1CCN(c2cc(-c3ccc(F)cc3)c3c(n2)CCCCCC3)CC1 [blonanserin] | 3
COc1cc2c(NC3CCN(C(C)C)CC3)nc(C3CCCCC3)nc2cc1OCCCN1CCCC1 | ≤ 0.3
COc1cc2ncn(-c3cc(OCc4ccccc4C(F)(F)F)c(C(N)=O)s3)c2cc1OC | ≤ 0.3
Cc1nc(NC(=O)N2CCC[C@H]2C(N)=O)sc1-c1csc(C(C)(C)C)n1 | 3
